For some of these results: Potency and affinity values are given separately. Activity calls are given as the source filed them.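 How the source made its calls, unless noted: active means signal rise over 3 SD above mean of control wells given weak agonist, in both repeats and first screen; inactive means the rest.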
Legend:
[1] = test system: TRPC4 beta (transient receptor potential cation channel C4), mouse; experiment: TRPC4 cation channel opening, retest – cell-based, Fluo4 calcium, HEK293 TRPC4beta/mu-opioid, duplicates, 10 µM, confirmation (AID 2426;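 active means fluorescence ratio normalized to control raised more than 50% in primary screen plus both repeat runs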); details: Fluo4 calcium fluorescence, at 10 µM; active compounds read high
[2] = test system: transient receptor potential cation channel C4 beta (TRPC4), mouse; experiment: TRPC4 cation channel opening, second retest – cell-based, second round, Fluo4, HEK293 TRPC4beta/mu-opioid, 1 µM, confirmation (AID 2461;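 active means primary screen active and over 50% activation in each of two duplicate runs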); details: Fluo4 calcium fluorescence, at 1 µM; active compounds read high
[3] = test system: TRPC4 (transient receptor potential cation channel C4 beta), mouse; experiment: potentiation of DAMGO EC20 TRPC4 response – cell-based, second round, Fluo-4, HEK293 TRPC4beta/mu-opioid, 1 µM, confirmation (AID 2554;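 active means primary screen hit whose fluorescence ratio, in both repeats, exceeds the weak agonist control mean by 3 SD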); details: DAMGO EC20, Fluo-4 calcium flux, at 1 µM; active compounds read high
[4] = test system: TRPC4 beta (transient receptor potential cation channel C4), mouse; experiment: potentiation of DAMGO EC20 TRPC4 response – cell-based, Fluo-4, HEK293 TRPC4beta/mu-opioid, confirmation (AID 2555;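 active means primary screen hit whose calcium fluorescence ratio, in both repeats, exceeds the weak agonist control mean by 3 SD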); details: DAMGO EC20, Fluo-4 calcium flux, at 10 µM; active compounds read high
[5] = biological target: Short transient receptor potential channel 4 (Mus musculus) (UniProt Q9QUQ5); experiment: blockers of DAMGO-evoked TRPC4 calcium flux – cell-based, Fluo4, HEK293 TRPC4beta/mu-opioid, confirmation (AID 2636;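 active means calcium signal cut by more than 3 SD below the full-agonist control yet still positive, in both repeats and the earlier primary screen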); details: at 10 µM; active compounds read high
Chain of Short transient receptor potential channel 4 (Mus musculus) (Q9QUQ5 whole entry, looked up): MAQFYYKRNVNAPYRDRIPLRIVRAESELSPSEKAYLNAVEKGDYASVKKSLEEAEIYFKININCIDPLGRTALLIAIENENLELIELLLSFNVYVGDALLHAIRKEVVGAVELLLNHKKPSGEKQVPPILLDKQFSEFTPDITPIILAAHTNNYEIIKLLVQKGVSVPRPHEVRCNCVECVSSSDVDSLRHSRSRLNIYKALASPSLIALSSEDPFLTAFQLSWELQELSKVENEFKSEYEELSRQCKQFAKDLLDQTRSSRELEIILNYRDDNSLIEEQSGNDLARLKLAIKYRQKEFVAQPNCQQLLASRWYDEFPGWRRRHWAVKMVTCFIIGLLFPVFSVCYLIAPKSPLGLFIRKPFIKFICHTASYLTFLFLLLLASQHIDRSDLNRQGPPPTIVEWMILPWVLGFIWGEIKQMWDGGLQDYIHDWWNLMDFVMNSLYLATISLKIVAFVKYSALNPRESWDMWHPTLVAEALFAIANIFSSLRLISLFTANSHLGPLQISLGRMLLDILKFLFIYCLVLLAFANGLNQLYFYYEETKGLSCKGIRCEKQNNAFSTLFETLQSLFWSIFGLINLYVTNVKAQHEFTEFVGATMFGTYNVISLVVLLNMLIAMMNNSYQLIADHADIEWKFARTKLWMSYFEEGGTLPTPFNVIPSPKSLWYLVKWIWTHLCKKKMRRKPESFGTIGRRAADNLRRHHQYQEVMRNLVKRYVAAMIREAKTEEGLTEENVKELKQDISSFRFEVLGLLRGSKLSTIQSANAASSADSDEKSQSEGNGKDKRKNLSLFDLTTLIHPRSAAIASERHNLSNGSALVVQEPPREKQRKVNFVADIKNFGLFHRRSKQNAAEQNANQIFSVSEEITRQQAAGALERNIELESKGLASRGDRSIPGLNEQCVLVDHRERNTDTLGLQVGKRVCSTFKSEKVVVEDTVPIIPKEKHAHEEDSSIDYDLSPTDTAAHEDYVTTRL

[6] = biological target: Short transient receptor potential channel 4 (Mus musculus) (UniProt Q9QUQ5); experiment: blockers of DAMGO-evoked TRPC4 calcium flux – cell-based, second round, Fluo4, HEK293 TRPC4beta/mu-opioid, 1 µM, confirmation (AID 2637;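 active means calcium signal ratio cut to more than 3 SD under the fully stimulated control mean yet still positive, in both repeats and the primary screen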;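 on inhibition: percent of integrated ratio relative to wells lacking test compound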); details: at 1 µM; active compounds read high
[7] = biological target: Short transient receptor potential channel 4 (Mus musculus) (UniProt Q9QUQ5); experiment: calcium entry via TRPC4 opening agents – cell-based, HEK293 TRPC4/mu-opioid, Fluo-4 calcium, dose response (AID 434937;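 active means primary screen activator hit with a dose response curve and TRPC4 channel activation at any tested dose; inactive means no activation, no dose response, or not a primary hit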)
[8] = biological target: Short transient receptor potential channel 4 (Mus musculus) (UniProt Q9QUQ5); experiment: potentiation of DAMGO-evoked TRPC4 calcium signal – cell-based, HEK293 TRPC4/mu-opioid, Fluo-4 calcium, EC20 DAMGO, dose response (AID 434941;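 active means earlier screen potentiator hit that boosts the TRPC4 ion channel at some dose, with a dose response; inactive means no potentiation, no dose response, or not a prior hit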;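 further: calcium entry triggered by an EC20 dose of DAMGO at the co-expressed mu-opioid receptor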)
[9] = biological target: Short transient receptor potential channel 6 (Mus musculus) (UniProt Q61143); experiment: TRPC6 blockade by TRPC4 inhibitor hits – cell-based, HEK293, membrane potential dye, duplicate, selectivity assay for TRPC4 inhibitor project, confirmation (AID 434948;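 active means active in primary screen and both duplicates, each dropping signal beyond three positive-control SD with fluorescence still positive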); details: HEK293 TRPC6, membrane potential dye fluorescence, at 10 µM, stimulated with maximal-effect acetylcholine; active compounds read high
Chain of Short transient receptor potential channel 6 (Mus musculus) (Q61143 whole entry, looked up): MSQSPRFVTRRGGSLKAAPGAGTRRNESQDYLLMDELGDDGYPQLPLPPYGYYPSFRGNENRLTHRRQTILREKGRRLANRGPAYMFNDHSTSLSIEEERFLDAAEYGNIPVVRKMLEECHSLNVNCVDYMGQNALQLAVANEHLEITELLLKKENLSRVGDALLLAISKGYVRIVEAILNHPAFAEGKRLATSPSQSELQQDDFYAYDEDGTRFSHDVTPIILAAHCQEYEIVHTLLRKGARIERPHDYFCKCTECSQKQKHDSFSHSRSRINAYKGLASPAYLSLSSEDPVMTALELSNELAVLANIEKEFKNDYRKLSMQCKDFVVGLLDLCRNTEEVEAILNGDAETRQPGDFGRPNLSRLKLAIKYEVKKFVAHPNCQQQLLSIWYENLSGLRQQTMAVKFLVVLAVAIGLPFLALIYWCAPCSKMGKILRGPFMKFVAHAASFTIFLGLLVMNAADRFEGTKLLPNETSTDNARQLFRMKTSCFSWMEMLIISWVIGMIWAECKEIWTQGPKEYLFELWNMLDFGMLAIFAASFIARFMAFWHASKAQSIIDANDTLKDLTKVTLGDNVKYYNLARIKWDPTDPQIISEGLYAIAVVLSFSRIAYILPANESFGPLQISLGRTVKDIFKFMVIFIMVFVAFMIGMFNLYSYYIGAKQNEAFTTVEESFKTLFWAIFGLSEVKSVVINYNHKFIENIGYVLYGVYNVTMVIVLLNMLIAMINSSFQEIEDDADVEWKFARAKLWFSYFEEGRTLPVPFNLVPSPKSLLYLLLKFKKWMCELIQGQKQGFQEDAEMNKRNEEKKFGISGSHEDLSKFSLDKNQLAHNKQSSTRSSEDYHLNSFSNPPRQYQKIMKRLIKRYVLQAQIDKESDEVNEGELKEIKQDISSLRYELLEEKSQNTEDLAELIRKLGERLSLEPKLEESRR

[10] = biological target: Short transient receptor potential channel 6 (Mus musculus) (UniProt Q61143); experiment: TRPC6 opening by TRPC4 activator hits – cell-based, HEK293, membrane potential dye, duplicate, selectivity assay for TRPC4 activator project, confirmation (AID 434950;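 active means membrane potential signal rise above negative control mean plus 3 SD in both duplicates, also active in the earlier TRPC4 screen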); details: HEK293 TRPC6, membrane potential fluorescence, at 10 µM; activation: active compounds read high; outcome: activation
[11] = biological target: Short transient receptor potential channel 6 (Mus musculus) (UniProt Q61143); experiment: positive modulators of mouse TRPC6 channel – HEK293 cells, membrane potential dye, duplicate, selectivity assay for TRPC4 potentiator project, confirmation (AID 434952;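 active means compound raising the membrane signal above positive-control mean plus 3 SD in both repeats, and a primary screen hit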); details: HEK293 TRPC6, membrane potential dye fluorescence, at 10 µM, maximal acetylcholine added after compound; active compounds read high
[12] = biological target: Short transient receptor potential channel 4 (Mus musculus) (UniProt Q9QUQ5); experiment: calcium flux activators in TRPC4/5HT1a cells, counter-screen for TRPC4 activator project, cell-based, second counter screen, HEK293 TRPC4/5HT1a, Fluo-4 (AID 434977;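 active means calcium signal rise above buffer-control mean plus 5 SD in both duplicates, and also a hit in the primary screen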); details: Fluo-4 calcium flux, at 10 µM; active compounds read high
[13] = serotonin-gated TRPC4 signal block – cell-based, second counter screen, HEK293 TRPC4/5HT1a, Fluo-4, counter-screen for TRPC4 inhibitor project, confirmation (AID 434978;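 active means primary screen active whose calcium signal fell more than 3 SD beyond the full-serotonin control mean in both duplicate plates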;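 on outcome: serotonin given first at submaximal then at maximal dose after compound preincubation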); details: Fluo-4 calcium flux, at 10 µM, serotonin added to trigger calcium flux; active compounds read high
[14] = test system: TRPC4 (mouse), co-expressed with 5HT1a in HEK293; experiment: enhancement of serotonin-evoked TRPC4 response – cell-based, second counter screen, HEK293 TRPC4/5HT1a, Fluo-4, counter-screen for TRPC4 potentiator project, confirmation (AID 434979); details: Fluo-4 calcium flux, at 10 µM, serotonin added at its EC20 dose; active compounds read high
[15] = nonspecific calcium rise without TRPC4 – cell-based, HEK293 mu-opioid receptor line, counter-screen for TRPC4 activator project, confirmation (AID 449723;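 active means hit in primary screen, with calcium signal over 5 SD above buffer well mean in both duplicates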;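 further: counter screen cells carry the mu-opioid receptor alone and lack TRPC4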); details: HEK293 mu-opioid cells, Fluo-4 calcium fluorescence, at 10 µM; active compounds read high
[16] = nonspecific potentiation of DAMGO calcium response – cell-based, HEK293 mu-opioid receptor line, counter-screen for TRPC4 allosteric potentiator project, confirmation (AID 449724;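 active means calcium signal rise more than 3 SD above the low-dose agonist control mean, in both duplicate plates and the primary screen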); details: HEK293 mu-opioid receptor cells, Fluo-4 calcium flux, at 10 µM, compound added before EC20 DAMGO stimulus; active compounds read high

Measured: inhibition

c1ccc2[nH]c(CCCCc3nc4ccccc4[nH]3)nc2c1
active: [5] 85% | [6] 55% | [13] 40.6%
inactive: all other assays above

CCCc1nc(SC2CCCC2)c2c(=O)n(C)c(=O)n(C)c2n1
active: [13] 39.1%
inactive: all other assays above

COc1ccc(CN2CCN(Cc3ccc(C(F)(F)F)cc3)CC2)c(OC)c1
active: [5] 95% | [6] 41% | [13] 23%
inactive: all other assays above

Cc1ccc2nc3c(c(N)c2c1)CCN3C
active: [5] 90% | [6] 51% | [9] 35.5% | [13] 15.4%
inactive: all other assays above

Cc1cc(C(=O)N/N=C\c2cc(C(C)(C)C)ccc2O)n[nH]1
active: [5] 84% | [13] 24.2%
inactive: all other assays above

COc1ccc(Sc2nc(-c3ccccc3)ncc2C(=O)O)cc1
active: [5] 48% | [13] 45.5%
inactive: all other assays above

Cc1ccc(Cn2c(Cc3ccccc3)nc3ccccc32)cc1
active: [6] 64% | [13] 7.29%
inactive: all other assays above

O=C(c1ccc2c(c1)OCO2)C1CCCN(Cc2ccccc2OC(F)F)C1 (stereo unspecified)
active: [5] 89% | [13] 41.6%
inactive: all other assays above

O=C(COc1ccc(Cl)cc1)Nc1ccc(C(=O)O)cc1NC(=O)COc1ccc(Cl)cc1
active: [5] 68%
inactive: all other assays above

CC1CCN(C(C)C(=O)Nc2ccccc2-c2ccccc2)CC1 (stereo unspecified)
active: [5] 82% | [6] 36% | [13] 33.1%
inactive: all other assays above

O=c1oc2ccccc2c(Nc2ccccc2)c1CN1CCCCC1
active: [5] 84% | [6] 46%
inactive: all other assays above

COc1ccccc1CNCc1ccc(OC)c2ccccc12
active: [5] 96% | [13] 31%
inactive: all other assays above

COc1ccc(Nc2cc(C)nc3ccccc23)cc1
active: [5] 86% | [9] 39% | [13] 28.9%
inactive: all other assays above

O=C(CCN1CCc2ccccc2C(O)(c2ccccc2)C1)c1ccc2c(c1)OCCO2 (stereo unspecified)
active: [13] 39.2%
inactive: all other assays above

c1ccc(Nc2n[nH]nc2-c2ccccc2)cc1
active: [5] 96% | [6] 60% | [13] 17.4%
inactive: all other assays above

COc1cc(/C=C2\SC(=S)N(NS(=O)(=O)c3ccc(C)cc3)C2=O)cc(OC)c1OC
active: [5] 95% | [13] 34.5%
inactive: all other assays above

From PubChem BioAssay
